# Most compounds without a hit are left out; they make up all but 2.2% or so of the library.
# CHO-K1 Ca antag: counter-screen for M1 antagonists: effect in parental CHO-K1 cells. inhibition, % at 3 µM. ATP-induced calcium, Fluo-8 fluorescence. 360,000 tested, 0.6% active. AID 602250;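 active = inhibition above a per-plate cutoff, the plate's mean sample inhibition plus 3 SD, cut at about 24% in these data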;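 note: 0% = DMSO plus EC80 ATP and 100% = DMSO alone without ATP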
# ANO1 activ: TMEM16A chloride channel activators or potentiators, primary screen, cell-based, HTS | HEK293 TMEM16A/YFP-H148Q/I152L, iodide quench fluorescence; stronger effect = lower value | B-score at 10 µM | 340,000 tested, 0.3% active;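 active = fluorescence-ratio B-score plate-corrected deviation score at least 3 library SD below zero, with starting fluorescence score within 5 deviations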;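 note: channel opened by trigger with iodide after compound preincubation; score built on the fluorescence ratio of max minus min over baseline; more negative score means more quench and so TMEM16A activation or potentiation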
# NTR1 ag: agonists of human NTR1, primary screen, imaging, U2OS cells, beta-arrestin-GFP, high content; Neurotensin receptor type 1 (Homo sapiens), P30989; NTR1-U2OS beta-arrestin-GFP spot imaging, agonist mode; activation, % at 20 µM; 330,000 tested, 0.17% active; AID 493036, 2011;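 active = activation at or above 40% of the spot to cytoplasm intensity ratio, with at least 20 cells analyzed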;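 note: 0% = DMSO without peptide and 100% = 100 nM NTR1 peptide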
# Target sequence (P30989 whole entry, looked up): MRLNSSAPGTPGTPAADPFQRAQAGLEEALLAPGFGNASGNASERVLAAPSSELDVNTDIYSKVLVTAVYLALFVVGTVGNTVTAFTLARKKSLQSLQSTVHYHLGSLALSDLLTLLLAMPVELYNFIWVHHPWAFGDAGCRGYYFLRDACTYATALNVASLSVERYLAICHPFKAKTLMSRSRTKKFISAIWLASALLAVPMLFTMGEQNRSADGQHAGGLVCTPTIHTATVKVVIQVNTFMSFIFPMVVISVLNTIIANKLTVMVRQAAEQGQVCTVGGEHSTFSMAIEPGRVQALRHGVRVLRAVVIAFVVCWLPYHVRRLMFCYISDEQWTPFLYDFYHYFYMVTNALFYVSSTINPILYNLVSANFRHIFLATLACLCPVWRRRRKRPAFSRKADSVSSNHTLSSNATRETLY
# TMEM16A inh: TMEM16A chloride channel inhibitors, primary screen, cell-based, HTS | Anoctamin-1 (Mus musculus), Q8BHY3 | HEK293 TMEM16A/YFP iodide influx fluorescence, ionomycin | normalized B-score (activity score, 25-100; higher = stronger inhibition) at 10 µM | 310,000 tested, 1.2% active | AID 588511, 2011;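 active = ratio plate-corrected score three or more library SD toward inhibition, starting fluorescence score within five deviations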;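 note: score derived from kinetic fluorescence span divided by baseline fluorescence per well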
# M1 PAM parental: nonselective calcium activators in parental CHO-K1 cells, primary screen, counter-screen for M1 PAM project, cell-based, Fluo-8 calcium fluorescence, full deck, 1536-well; ATP EC20; 0% at ATP EC20, 100% at ATP max; activation, % at 3 µM; 360,000 tested, 0.02% active;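 active = activation above the run cutoff, the mean activation of all test compounds plus 3 SD, cut at about 40% in these data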;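 note: peak over basal fluorescence ratio in a 140 s read after ATP addition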
# M1 ag parental: counter-screen for M1 agonists: effect in parental CHO-K1 cells; Fluo-8 calcium fluorescence; scaled to maximal ATP response, vehicle zero; activation, % at 3 µM; 360,000 tested, 0.48% active; AID 602248, 2012; in the data active = activation above about 15%;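 note: untransfected CHO-K1 host cells lacking M1 receptor as counterscreen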
# * = called active by the depositor; i = inactive; · = not tested or not shown.
SMILES,CHO-K1 Ca antag,ANO1 activ,NTR1 ag,TMEM16A inh,M1 PAM parental,M1 ag parental
CN(C)CCN1CCN(C2CN(Cc3ccccc3)S(=O)(=O)C2)CC1 (stereo unspecified),3,·,·,·,3,0
COc1cccc(-c2nc3n(n2)CCc2ccccc2-3)c1,-2,·,·,·,13,1
Cc1ccc2oc(=O)c3cc(C(=O)NCCCN4CCN(C)CC4)sc3c2c1,54*,i,1,i,10,1
S=C(NCc1ccncc1)Nc1cc(Cl)cc(Cl)c1,27*,i,1,i,-14,13
CN(CC(=O)Nc1ccc(Cl)cc1)CC(=O)N1CCc2ccccc21,-6,·,·,·,-4,0
COc1ccc(NC(=O)Nc2cc(C)cc(C)c2)cn1,-3,i,-1,i,0,5
Fc1ccccc1NC(=S)NNc1ncc(C(F)(F)F)cc1Cl,-2,i,0,100*,7,7
CC(Oc1ccc(C(C)(C)C)cc1)c1ccnc2nc(/N=C/N(C)C)nn12 (stereo unspecified),-2,i,3,25*,9,2
Cc1ccccc1Oc1ccc2c(c1)[C@@H]1C[C@H](N(C)C(=O)c3cccnc3)[C@H]([C@H](C)O)C(=O)N1CC2,33*,·,·,·,-11,0
C(=C\c1sc(Nc2ccccc2)n[n+]1-c1ccccc1)/c1ccccc1,-20,-8.9*,·,·,23,2
CCOC(=O)NC(=O)/C(C#N)=C\Nc1sccc1C(=O)OC,0,i,2,i,9,18*
CC(C)N(Cc1ccccc1)C(=O)CN1C(=O)COc2ccc(S(=O)(=O)N3CCCCCC3)cc21,-30,i,2,i,38,16*
CCOC(=O)C1=C(C)NC(=O)/C1=C\N(C)C,28*,i,0,i,-15,0
CCN(CC)S(=O)(=O)c1cccc(NC(=S)NC(=O)/C=C/c2ccc(S(=O)(=O)N3CCOCC3)cc2)c1,27*,i,1,i,-14,1
O=C(Nc1ccc(F)cc1)Nc1ccc2c(c1)OCO2,10,i,0,i,-11,21*
COc1cccc(C(=O)NC2CCN(CC(=O)Nc3ccccc3Cl)CC2)c1,-14,i,0,i,8,1
COc1cccc(CN2CCC2(C)C(=O)Nc2ccc3c(c2)CCN3C(C)=O)c1F (stereo unspecified),-6,·,·,·,4,3
Cc1ccc(S(=O)(=O)N(C)C[C@@H]2OCc3cn(nn3)CCCC(=O)N([C@@H](C)CO)C[C@H]2C)cc1,-6,·,·,·,5,0
O=c1oc2ccccc2c(Nc2ccc(F)cc2)c1[N+](=O)[O-],-9,i,4,i,15,19*
O=C(NNC1=C(C(=O)C(F)(F)F)CCC1)c1ccccc1Cl,0,-19*,-2,i,14,1
COc1ccc(Cl)cc1-c1noc([C@@H]2O[C@H](CO)[C@H](O)[C@H](O)[C@H]2O)n1,0,·,·,·,12,0
CN(c1ccccc1)S(=O)(=O)c1ccc(-c2ccccc2)cc1,-9,i,3,25*,-12,1
O=C(Cc1csc(NC(=O)Nc2cccc(Cl)c2)n1)NC1CCCC1,8,i,3,i,-3,16*
CCC(CC)C(=O)Nc1ccc(C)c(O)c1,-2,-9.6*,-1,i,8,1
CC1CCCN(c2nc3ccccc3nc2C(C#N)S(=O)(=O)c2cccs2)C1 (stereo unspecified),-9,i,4,i,13,2
CCCCCCCCN1C(=O)[C@H](CC(=O)NCCC(C)C)C[C@@]2(C(=O)OCC)CCCC=C12,-20,·,·,·,14,1

# Screening data deposited in PubChem by several laboratories.
